Laboratory results: PubChem BioAssay (NCATS)
Several values for one entry are separate records, joined by “and”; a condition that tells them apart may be missing. Identical values can stand only once. Results filed as inconclusive are left out. Where a call stands in place of a potency, no number is given. A number with no mark means an inactive call. Activity calls are given as the source filed them. Calls come from the whole dose curve; as a rule, active = well fitted curve in the direction sought with a large enough effect; inconclusive = small, poorly fitted or top-dose-only effect, or another doubt; inactive = no such curve, though single readings can be large; an effect the other way counts as inactive or inconclusive.

What was measured:
[1] = Viability qHTS for spleen associated tyrosine kinase inhibitor (SYKi) drug resistant MV4-11 cells (AID 1963824); details: SYKi-resistant MV4-11 viability, CellTiter-Glo, 72 h; series mostly up to 45 µM; note: nearly all actives have a fitted effect of over 35% in size
Outline: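 SYK-inhibitor-resistant MV4-11 AML cells were seeded at 500 per well onto compound and cultured 72 hours (37 °C, 5% CO2). CellTiter-Glo was then added, and after 10 min at room temperature, luminescence gave viability.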

[2] = Quantitative highthroughput screen to assess conditional lethalithy of NOMO1 cells grown in RPMI1640 with untreated serum (RPMI+s) (AID 1963876); details: NOMO1 AML cells in RPMI+serum, CellTiter-Glo viability, 48 h; series mostly up to 45.8 µM; note: nearly all actives have a fitted effect of over 35% in size
Outline: (§1)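 Each medium arm—HPLM with 10% dialyzed FBS, or RPMI1640 with 5 mM glucose and 10% untreated or dialyzed FBS—was screened against an 11-point, 3-fold compound titration for 48 h at 37 °C, with CellTiter-Glo luminescence as endpoint.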

[3] = Quantitative highthroughput screen to assess conditional lethalithy of NOMO1 cells grown in RPMI1640 with dialyzed fetal bovine serum (RPMI+ds) (AID 1963877); details: NOMO1 in RPMI+dialyzed FBS viability, ATP luminescence, 48 h; series mostly up to 45.8 µM; note: nearly all actives have a fitted effect of over 30% in size
Outline: as §1

[4] = Quantitative highthroughput screen to assess conditional lethalithy of NOMO1 cells grown in Human Plasma-Like Medium with dialyzed fetal bovine serum (HPLM+ds) (AID 1963878); details: NOMO1 AML cells in HPLM+ds, CellTiter-Glo viability, 48 h; series mostly up to 45.8 µM; note: nearly all actives have a fitted effect of over 35% in size
Outline: as §1

[5] = Quantitative highthroughput screen to assess conditional lethalithy of P12 Ichikawa cells grown in Human Plasma-Like Medium with dialyzed fetal bovine serum (HPLM+ds) (AID 1963879); details: ATP luminescence, 48 h; Potency: viability; series mostly up to 45.8 µM; note: nearly all actives have a fitted effect of over 35% in size
Outline: as §1

[6] = Quantitative highthroughput screen to assess conditional lethalithy of P12 Ichikawa cells grown in RPMI1640 with dialyzed fetal bovine serum (RPMI+ds) (AID 1963880); details: ATP luminescence, 48 h; Potency: P12-Ichikawa viability; series mostly up to 45.8 µM; note: nearly all actives have a fitted effect of over 35% in size
Outline: as §1

[7] = Quantitative highthroughput screen to assess conditional lethalithy of P12 Ichikawa cells grown in RPMI1640 with untreated serum (RPMI+s) (AID 1963881); details: ATP luminescence, 48 h; Potency: viability; series mostly up to 45.8 µM; note: nearly all actives have a fitted effect of over 35% in size
Outline: as §1

[8] = Cellular viability qHTS for adrenocortical cancer (ACC) cell line SW-13 (AID 1963989); details: SW-13 ACC cells viability, CellTiter-Glo, 48 h; activity (max response): stronger effect = lower value; note: nearly all actives have a fitted effect of over 65% in size;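 for activity (max response): cells grown in serum-free medium with ITS supplement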
Outline: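 SW-13 cells in ITS-supplemented serum-free DMEM were plated overnight, then exposed for 48 h at 37C to compound titrations (up to 46 uM final). Viability was read by CellTiter-Glo luminescence; four-parameter logistic fits gave IC50 and efficacy.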

[9] = Cellular viability qHTS for adrenocortical cancer (ACC) cell line NCI-H295R (AID 1963990); details: CellTiter-Glo ATP luminescence, 48 h; series mostly up to 46.1 µM; note: nearly all actives have a fitted effect of over 60% in size
Outline: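 Luminescent ATP read-out (CellTiter-Glo, 20 min RT) after 48 h drug exposure of NCI-H295R cells; a titration up to 46 uM final. Data normalized to doxorubicin (100% inhibition) and DMSO (0%); 4-parameter fit gives IC50, max response.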

[10] = Quantitative highthroughput screen to assess conditional lethalithy of SEM cells grown in RPMI1640 with unreated serum (RPMI+s) (AID 1963883); details: SEM B-ALL cells, CellTiter-Glo viability, 48 h; series mostly up to 45.8 µM; note: nearly all actives have a fitted effect of over 35% in size
Outline: as §1

[11] = Quantitative highthroughput screen to assess conditional lethalithy of SEM cells grown in RPMI1640 with dialyzed fetal bovine serum (RPMI+ds) (AID 1963884); details: SEM B-ALL cells, RPMI+dialyzed FBS, CellTiter-Glo viability, 48 h; series mostly up to 45.8 µM; note: nearly all actives have a fitted effect of over 35% in size
Outline: as §1

[12] = Quantitative highthroughput screen to assess conditional lethalithy of SEM cells grown in Human Plasma-Like Medium with dialyzed fetal bovine serum (HPLM+ds) (AID 1963882); details: SEM B-ALL cells in HPLM+ds, CellTiter-Glo viability, 48 h; series mostly up to 45.8 µM; note: nearly all actives have a fitted effect of over 35% in size
Outline: as §1
Potency is the fitted concentration of half-maximal effect.

| SMILES | Potency [1] | Potency [2] | Potency [3] | Potency [4] | Potency [5] | Potency [6] | Potency [7] | Potency [8] | Potency [9] | Potency [10] | Potency [11] | Potency [12] | activity (max response) [8] |
| --- | --- | --- | --- | --- | --- | --- | --- | --- | --- | --- | --- | --- | --- |
| CC(C)c1nn(-c2c(Cl)cccc2Cl)c2nc(Cc3ccc(OCCO)cc3)[nH]c(=O)c12 | 0.0206 µM (active) | 0.118 µM (active) | 0.105 µM (active) | 0.118 µM (active) | 0.166 µM (active) | 0.148 µM (active) | 0.148 µM (active) | 50.1 nM (active) | 100 nM (active) |  |  |  |  |
| COc1ccc(-c2ccc3c(N4CCOCC4)nc(N4C[C@@H](C)O[C@@H](C)C4)nc3n2)cc1CO | 1.32 µM (active) | 2.96 µM (active) | 4.69 µM (active) | 1.32 µM (active) |  | 1.87 µM (active) | 1.05 µM (active) |  | 631 nM (active) | 1.87 µM (active) | 2.64 µM (active) |  |  |
| O=C(Nc1ccc(Oc2ccnc3[nH]ccc23)c(F)c1)c1cccn(-c2ccc(F)cc2)c1=O | 0.0146 µM (active) | inactive | inactive | inactive | inactive | inactive |  |  | inactive |  |  | 8.33 µM (active) |  |
| COc1cc(OC)c(NC(=O)Nc2cc(C)on2)cc1Cl | 6.61 µM (active) | inactive | inactive | inactive | inactive | inactive | inactive |  | inactive | inactive |  |  | -19.6% |
| NCc1ccc(OCCCc2sc(-c3ccc4c(c3)/C(=N/Nc3nc5ccccc5s3)CCC4)nc2C(=O)O)cc1 | 9.34 µM (active) | 0.0059 µM (active) | 0.0166 µM (active) | inactive | 0.0047 µM (active) | 0.0093 µM (active) | 0.0331 µM (active) |  | inactive |  | 0.0047 µM (active) |  |  |
| COc1ccc(CC2SC(=O)NC2=O)cc1C(=O)NCc1ccc(C(F)(F)F)cc1 (stereo unspecified) | 18.6 µM (active) | inactive | inactive | inactive | inactive | inactive | inactive |  |  |  |  |  | -17.2% |
| N#CC1(c2cccc(C(=O)Nc3cc(Oc4ccc5nc(NC(=O)C6CC6)sc5n4)ccc3F)c2Cl)CC1 | 0.58 µM (active) | 3.72 µM (active) | 2.09 µM (active) | 1.32 µM (active) | 5.9 µM (active) | 2.64 µM (active) |  |  |  | 3.72 µM (active) |  |  |  |
| C[C@]12CC[C@@H]3c4ccc(O)cc4C[C@@H](CCCCCCCCCS(=O)CCCC(F)(F)C(F)(F)F)[C@H]3[C@H]1CC[C@H]2O (stereo partly specified) | 4.68 µM (active) | inactive | inactive | inactive | inactive |  | inactive |  | inactive | inactive | inactive | inactive | -14.8% |
| CN(C)c1ccc2nc3ccc(=[N+](C)C)cc-3sc2c1 | 372 nM (active) and 841 nM (active) | 8.33 µM (active) | 6.62 µM (active) | 8.33 µM (active) | 5.26 µM (active) | 7.43 µM (active) | 5.9 µM (active) | 7.08 µM (active) and 4.11 µM (active) | 8.91 µM (active) and 8.2 µM (active) |  |  | 9.35 µM (active) |  |
| Nc1nc(OCc2ccccc2)c2[nH]cnc2n1 | 20.9 µM (active) | inactive | inactive | inactive | inactive | inactive |  |  | inactive |  | inactive | inactive | -9.18% |
| CN1CCC(=C2c3ccccc3C=Cc3ccccc32)CC1 | 18.8 µM (active) | inactive | inactive | inactive |  | inactive | inactive | 25100 nM (active) | 3980 nM (active) | inactive |  | inactive |  |
| Nc1nccc(-c2ccc3noc(-c4ccc(Cl)cc4)c3c2)n1 | 8.33 µM (active) | inactive | inactive | inactive |  | inactive | inactive |  | inactive | inactive | inactive | inactive | -6.01% |
| O=C(Nc1cc2cc[nH]c2cn1)c1ccccc1 | 9.2 µM (active) | 5.9 µM (active) | 13.2 µM (active) | 3.32 µM (active) |  | 5.9 µM (active) | 14.8 µM (active) |  |  | 2.96 µM (active) | 3.32 µM (active) |  |  |
| Cc1ccccc1C(=O)Nc1ccc(C(=O)N2CCCC(O)c3cc(Cl)ccc32)c(C)c1 (stereo unspecified) | 20.9 µM (active) | inactive | inactive | inactive | inactive | inactive |  |  | 16400 nM (active) | inactive | inactive |  |  |
| CC(C)c1ccc2c(c1)c(SC(C)(C)C)c(CC(C)(C)C(=O)O)n2Cc1ccc(Cl)cc1 | 10.5 µM (active) | inactive | inactive | inactive |  | inactive | inactive |  | inactive | inactive | inactive | inactive | 11.6% |
| N[C@H](CSC(c1ccccc1)(c1ccccc1)c1ccccc1)C(=O)O | 14.8 µM (active) | inactive | inactive | inactive | inactive | inactive |  |  | inactive |  | 13.2 µM (active) | 16.6 µM (active) | -17.5% |
| CC(C)C1CCC(C(=O)N[C@H](Cc2ccccc2)C(=O)O)CC1 (stereo partly specified) | inactive | inactive | inactive | inactive |  | inactive | inactive |  | inactive | inactive | inactive | inactive | 3.47% and 2.35% |
